This is an account of results in PubChem BioAssay (NCI).

Among the test systems are T-47D breast; BT-549 breast; MDA-MB-435 melanoma; SW-620 colon; MCF7 breast; HCT-116 colon; HCC-2998 colon; KM12 colon.
Assay in all cases: NCI-60 one-dose screen, 48 h (100 = growth as untreated, 0 = no growth, -100 = all killed)
Conditions in all cases: 10 µM unless noted

The structures appear in SMILES notation. This is part of a sample that, as a whole, favours compounds with a hit. Of some 83,000 tested, about 20% had one in any assay.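 Plates (96-well) were seeded with cells, treated with compound at one concentration, and incubated for 48 hours before percent growth was determined.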 A number with no mark means an inactive call. The source made the active and inactive calls. Rule for the calls: active = growth percent below 10; inactive = the rest.

As for `COc1cc(C(=O)/C=C/c2c(-c3ccc(F)cc3)nc3sc(C)cn23)cc(OC)c1OC`, the growth with T-47D breast is 9.38% (active); with BT-549 breast, 15%; in the experiment on MDA-MB-435 melanoma, 3.64% (active); in the experiment on SW-620 colon, 30.6%; in the experiment on MCF7 breast, 29.5%; in the experiment on HCT-116 colon it was 20.1%. Moreover, the growth with HCC-2998 colon is 68.2%; in the experiment on KM12 colon it was 10.4%.

Turning to `O=c1c2cc(F)ccc2sc2c(NCCN3CCCCC3)nc3ccccc3c12`, the growth in the experiment with T-47D breast was 66.9%; in the experiment on BT-549 breast, 75.1%; in the experiment on MDA-MB-435 melanoma, 29.5%; in the experiment with SW-620 colon, 29.1%; in the experiment on MCF7 breast, 15.8%; in the experiment with HCT-116 colon, 25.3%. The growth with HCC-2998 colon is 13.9%; with KM12 colon, 29%.

On to `N=c1sc(Cc2ccc(Cl)cc2)cn1CC(=O)c1ccc(F)cc1`, for which the growth with T-47D breast is 64.6%; in the experiment with BT-549 breast, 94.9%; in the experiment on MDA-MB-435 melanoma, 37%; in the experiment on SW-620 colon, 53.5%; with MCF7 breast, 55%; with HCT-116 colon it was 63.7%. Moreover, the growth in the experiment with HCC-2998 colon is 59%; in the experiment on KM12 colon it was 39.9%.

Regarding `CC(=O)OC1CCC2(C)C(=CC3C4CCC(=O)C4(C)CCC32)C1` (stereo not given), the growth in the experiment with T-47D breast is 105%; in the experiment on BT-549 breast, 95.9%; in the experiment on MDA-MB-435 melanoma, 116%; with SW-620 colon, 104%; in the experiment with MCF7 breast, 97.6%; with HCT-116 colon, 100%. In addition, the growth with HCC-2998 colon was 102%; in the experiment with KM12 colon, 107%.

`CC1(c2ccccc2)NC(=O)N(NC(=O)CSc2nc(-c3cccs3)nc3ccccc23)C1=O` (stereo not given): the growth in the experiment with T-47D breast is 95.9%; with BT-549 breast, 110%; in the experiment on MDA-MB-435 melanoma, 103%; in the experiment with SW-620 colon, 109%; in the experiment on MCF7 breast, 106%; in the experiment on HCT-116 colon, 93.6%. Also, the growth with HCC-2998 colon is 98.4%; in the experiment with KM12 colon, 103%.

For `CCOC(=O)c1c2c(n3ccc(NC(=O)OC(C)(C)C)cc13)C(=O)c1ncccc1C2=O`, the growth was 5.16% (active) with T-47D breast; -36.7% (active) in the experiment on BT-549 breast; -62.2% (active) with MDA-MB-435 melanoma; -74.9% (active) in the experiment on SW-620 colon; -72.2% (active) in the experiment with MCF7 breast; -65.8% (active) with HCT-116 colon. Also, the growth with HCC-2998 colon is -59.4% (active); in the experiment on KM12 colon it was -46.4% (active).

As to `CN(C)c1ccc(-c2ccc3[nH]c(=O)nc(-c4ccccc4)c3c2)cn1`, the growth with T-47D breast was 61%; in the experiment on BT-549 breast, 41.9%; in the experiment on MDA-MB-435 melanoma it was -11.9% (active); with SW-620 colon, 24.5%; in the experiment on MCF7 breast, 25.9%; in the experiment on HCT-116 colon it was 16.4%. In addition, the growth was 66.3% with HCC-2998 colon and 19.8% in the experiment on KM12 colon.

Take `COc1ccc2c(c1)O/C(=C/c1ccc(OCC(=O)c3ccccc3)cc1)C2=O`: the growth in the experiment with T-47D breast is 97.4%; in the experiment with BT-549 breast it was 119%; in the experiment on MDA-MB-435 melanoma it was 87%; with SW-620 colon, 131%; in the experiment on MCF7 breast, 118%; in the experiment with HCT-116 colon, 94.1%. Also, the growth in the experiment on HCC-2998 colon was 114%; in the experiment with KM12 colon it was 105%.

Turning to `O=c1cc(C2NNC(=S)N2)c2ccc3ccccc3c2o1` (stereo not given), the growth in the experiment on T-47D breast is 73.1%; in the experiment with BT-549 breast, 94%; in the experiment with MDA-MB-435 melanoma it was 102%; in the experiment with SW-620 colon, 92.2%; in the experiment on MCF7 breast, 86.9%; in the experiment with HCT-116 colon, 95.4%. Moreover, the growth with HCC-2998 colon was 113%; in the experiment on KM12 colon it was 100%.

Regarding `CC(CN1CCCCC1)C(=O)c1ccccc1` (stereo not given), the growth in the experiment with T-47D breast is 99.2%; with BT-549 breast, 116%; in the experiment with MDA-MB-435 melanoma, 104%; in the experiment on SW-620 colon, 104%; with MCF7 breast, 91%; with HCT-116 colon, 112%. For the same molecule, the growth in the experiment with HCC-2998 colon was 119%; in the experiment on KM12 colon, 105%.

Consider `CCN(CC)CCN1C(=O)c2c(c(C)c3c(oc4cc(O)ccc43)c2C)C1=O`, for which the growth is 89.5% with T-47D breast; 86.7% in the experiment with BT-549 breast; 72.9% in the experiment on MDA-MB-435 melanoma; -50.2% (active) in the experiment with SW-620 colon; 3.63% (active) with MCF7 breast; -85% (active) in the experiment with HCT-116 colon. Moreover, the values for the growth in the experiment on HCC-2998 colon and in the experiment with KM12 colon were 92% and -80.1% (active), respectively.

In the case of `CC(=O)C(C)Cc1cc2c(cc1C)C(C)(C)CCC2(C)C` (stereo not given), the growth in the experiment on T-47D breast was 80.2%; in the experiment with BT-549 breast, 95.5%; with MDA-MB-435 melanoma, 104%; with SW-620 colon it was 102%; in the experiment on MCF7 breast, 91.8%; with HCT-116 colon, 95.1%. Also, the growth with HCC-2998 colon was 102%; in the experiment with KM12 colon, 105%.

As to `CC1CC(C(C)(C)C)C(=O)C(C(C)(C)C)C1` (stereo not given), the growth was 111% in the experiment with T-47D breast; 110% in the experiment on BT-549 breast; 103% with MDA-MB-435 melanoma; 101% in the experiment with SW-620 colon; 108% with MCF7 breast; 108% in the experiment on HCT-116 colon. Moreover, the growth in the experiment with HCC-2998 colon is 111%; in the experiment with KM12 colon, 108%.

Consider `COc1ccc(-c2nc(SCCC(C)C)nc(N/N=C\c3ccccc3O)c2C#N)cc1`, for which the growth with T-47D breast is 83.9%; in the experiment with BT-549 breast, 100%; in the experiment on MDA-MB-435 melanoma, 87.8%; in the experiment with SW-620 colon it was 72.1%; in the experiment with MCF7 breast, 79%; in the experiment with HCT-116 colon, 71%. Also, the growth in the experiment with HCC-2998 colon is 104%; in the experiment with KM12 colon, 91.4%.

Regarding `COc1ccc2c(c1)[nH]c(=O)c1c3cccnc3cn21`, the growth was 60.2% in the experiment on T-47D breast; 45.6% with BT-549 breast; -6.86% (active) in the experiment on MDA-MB-435 melanoma; 20% with SW-620 colon; 20.5% in the experiment on MCF7 breast; 15.2% in the experiment with HCT-116 colon. Moreover, the growth in the experiment with HCC-2998 colon is 21.5%; with KM12 colon, 14.5%.
